HSF1 inhib – HSF1 inhibition | activity change, negative = inhibition, % at 7.5 µM (by protocol) | AID 2098 | actives 0.77% (n = 300,000) | NIH3T3-HGL HSE-luciferase, MG132-induced, luminescence 8 h; stronger effect = lower value;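 active = more than half of replicate wells show activity change below -50%, luminescence cut by over half; inconclusive = some wells, but at most half, below -50%; inactive = no replicate well below -50%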;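 also: luciferase reports HSF-1 transcriptional activity via heat shock element; 0% = median of DMSO wells and -100% = zero luminescence signal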
Wnt act – activators of Wnt/beta-catenin signaling; activation, % at 9.35 µM; actives 1.2% (n = 300,000); Wnt/beta-catenin reporter cell assay, activator, plate reader; in the data active = activation above about 30%, passing the limit was not always enough; inconclusive = no clear call, values can overlap the other calls;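 also: 0% = neutral control wells and 100% = positive control wells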
SMARCA2 activ – SMARCA2 function activation, primary screen; AID 652017; MG213 cells, MMTV-luciferase reporter, dexamethasone, overnight; activation, % at 9.1 µM; actives 1% (n = 370,000); in the data active = activation above about 7.8%;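 also: 0% = vehicle wells and 100% = reference activator wells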
MITF TRPM1 HTS – increases MITF-driven TRPM1 promoter luciferase signal. SK-MEL-5 TRPM1-promoter luciferase, 24 h; % of positive control, neutral wells = 0. activation, % at 12.5 µM. actives 0.75% (n = 300,000);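 active = mean activation of at least 80% with every replicate also reaching 80%; inconclusive = mean reaches 80% but some replicate falls short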;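 also: 0% = neutral control wells and 100% = parthenolide positive control wells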
HSF-1 act – increases HSF-1 driven luciferase reporter signal | AID 504408 | NIH3T3-HGL HSF-1 luciferase reporter, MG132, 8 h; 100% = twice DMSO control signal | actives 1.7% (n = 300,000) | activation, % at 9 µM;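 active = mean replicate activation of at least 50% with a set share of replicates each reaching 50%; inconclusive = only one of those two conditions met; inactive = mean below 50% and too few replicates reaching it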;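 also: 0% = median of the neutral control wells and 100% = twice that signal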
esBAF inh – SWI/SNF esBAF complex inhibition; AID 602393; reporter increase, % at 12.5 µM; actives 2% (n = 350,000); mouse ES cells, Bmi1-luciferase knock-in reporter, 24 h; 100% = twice the neutral-well signal; in the data active = activation above about 40%; inconclusive = no clear call, values can overlap the other calls;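 also: 0% = median of the plate's neutral control wells and 100% = double that signal; a rise in the Bmi1 reporter signal indicates esBAF inhibition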
* hit, by the source's call; u = inconclusive; x = no result given. Sampled rows, rich in hits. Any-hit rate of the full collection: about 4.3%.

SMILES	HSF1 inhib	Wnt act	SMARCA2 activ	MITF TRPM1 HTS	HSF-1 act	esBAF inh
O=C(Nc1cccc(F)c1)c1ccc2c(c1)OCO2	24	x	1	51	45	78*
Cc1ccnc(NC(=O)COc2ccccc2[N+](=O)[O-])c1	x	x	3	25	x	x
CC(C)(C)NC(=S)NNC(=O)c1ccc2ncccc2c1	9	11	4	73	25	57*
CSc1nc2sc(-c3ccccc3)cc2c(=O)n1N	12	x	6	15	46	57*
c1cncc(-c2noc(CC3CCCCC3)n2)c1	2	x	-2	66	-26	42*
Nc1cc2c(cc1Cl)-c1ccc(Cl)cc1C2	x	6	0	x	x	59*
CCCC(=O)Nc1nc2ccc(OCC)cc2s1	20	41*	1	96*	36	35
Cc1noc(C)c1NC(=O)N(C)C[C@@H]1OCCCC[C@H](C)Oc2ccc(NC(=O)c3ccccc3)cc2C(=O)N([C@H](C)CO)C[C@H]1C	x	x	x	x	x	-4
Cc1c(C(=O)Nc2ccccc2)csc1-c1ccccc1	28	59*	2	107*	61*	x
Nc1nc2ccc(C(=O)Nc3ccc(N4CCOCC4)cc3)cc2s1	x	9	2	6	x	51*
CCN1C(=O)[C@H]2[C@@H](c3ccc(C)cc3)N3C(=O)N(c4ccccc4)C(=O)[C@@]3(CC)[C@H]2C1=O	4	6	3	21	13	14
Cc1cc(N/N=C/c2c[nH]c3ccccc23)c2ccccc2n1	-2	0	-1	-14	8	2
O=C(c1ccc2nccnc2c1)N1CCCC(Nc2ccc(F)c(F)c2)C1 (stereo not given)	22	0	-1	3	59*	x
Cc1ccc(NC(=O)/C=C/c2ccc([N+](=O)[O-])s2)cc1	45	35*	6	-80	40	x
O=C(Nc1cccc(NC(=S)NC(=O)c2cccs2)c1)c1ccccc1	12	-3	-4	4	14	5
Cc1cc(/C=C(\C#N)C(=O)NCc2ccco2)c(C)[nH]1	2	x	4	5	38	17
S=C(Nc1ccc2c(c1)OCO2)Nc1ccc2c(c1)OCO2	-2	5	4	31	-1	51*
C[C@H](O)C#Cc1cnc2c(c1)C(=O)N([C@H](C)CO)C[C@@H](C)[C@H](CN(C)C(=O)c1ccccc1F)O2	x	x	x	x	x	2
c1ccc(-c2nc(C3CCCCC3)no2)cc1	0	x	-3	x	9	33
CN(C)C(=O)C[C@@H]1C[C@@H]2c3cc(NC(=O)CC4CC4)ccc3O[C@@H]2[C@H](CO)O1	x	x	x	x	x	-5
Nc1nc(Oc2ccc(F)cc2)c(Br)c(=O)[nH]1	-64*	1	-4	x	-72	-1
COc1ccc(NC(=O)N(C)C[C@H]2Oc3ccc(N(C)C)cc3CC(=O)N([C@@H](C)CO)C[C@@H]2C)cc1	x	x	x	x	x	3
O=C(c1ccccc1C(=O)N1CCN(c2ccc(F)cc2)CC1)N1CCN(c2ccc(F)cc2)CC1	-7	x	-3	x	10	5
Cc1occc1C(=O)Nc1sc2c(c1C(N)=O)CCCCC2	7	x	4	69	9	47*
CSc1ccccc1OCc1cc(C(=O)NCCc2ccco2)no1	3	6	3	53	-23	65*
SMILES	HSF1 inhib	Wnt act	SMARCA2 activ	MITF TRPM1 HTS	HSF-1 act	esBAF inh
Cc1nn(-c2ccccc2)c(Cl)c1/C=N/Nc1ccc(S(=O)(=O)Nc2ccccc2C(=O)O)cc1[N+](=O)[O-]	2	x	0	-7	-7	-8
C[C@H](CO)N1C[C@H](C)[C@H](CN(C)C(=O)C2CC2)Oc2cc(-c3cncnc3)ccc2S1(=O)=O	x	x	x	x	x	-9
O=C(CSc1cccc2cccnc12)Nc1ccccc1F	3	2	0	13	10	6
O=C(NCCc1ccccc1)c1cccc(Br)c1	37	15	2	x	65*	53*
Cc1ccc(S(=O)(=O)NCC[C@@H]2CC[C@@H](NC(=O)c3cnccn3)[C@@H](CO)O2)cc1	x	x	x	x	x	-5
Cc1ccc(C)c(-n2c(CNC(=O)c3ccco3)nnc2SCC(=O)Nc2nnc(C)s2)c1	16	-2	3	-6	33	-1
COc1cc(/C=N/Nc2ccc(C(=O)O)cc2)cc(OC)c1OC	-26	25	4	u	-24	56*
O=C(COC(=O)c1cccc(-n2cnnn2)c1)c1ccc(F)c(F)c1	x	0	-1	x	x	u
O=C(c1ccc(-c2ccccc2Cl)o1)N1CCCC(C(F)(F)F)C1 (stereo not given)	x	-3	5	u	x	51*
CCC(=O)Nc1ccc2c(c1)OC[C@@H](C)N(CC1CCOCC1)C[C@@H](C)[C@H](OC)CN(C)C2=O	x	x	x	x	x	-3
CC(C)NC(=O)NCC[C@H]1CC[C@H](NC(=O)CN(C)C)[C@@H](CO)O1	x	x	x	x	x	-2
Cc1cc2c(cc1C)NC(CC(=O)NCc1ccccc1)C(=O)N2 (stereo not given)	39	-1	2	59	75*	25
CO[C@@H]1CN(C)C(=O)c2ccc(NC(=O)Nc3ccccc3)cc2OC[C@@H](C)N(C(=O)CC2CC2)C[C@@H]1C	x	x	x	x	x	-1
CO[C@@H]1CN(C)C(=O)c2ccc(NC(C)=O)cc2OC[C@H](C)N(Cc2ccccn2)C[C@H]1C	x	x	x	x	x	0
CCCc1[nH]nc2c1C(c1ccc(OC)cc1OC)C(C#N)=C(N)O2 (stereo not given)	23	0	-5	4	63*	x
Clc1ccc(-c2cn3c(n2)CCC3)cc1	14	x	4	92*	u	x
CCn1ccnc1CNC(=O)CC1C(=O)NCCN1Cc1ccc(OC)cc1OC (stereo not given)	-2	9	-6	-5	-3	x
CNC[C@H]1OCCCC[C@H](C)Oc2ccc(NS(=O)(=O)c3cccs3)cc2C(=O)N([C@H](C)CO)C[C@@H]1C	x	x	x	x	x	-3
Cc1ccc(NC(=O)CN(C)C2CCCCC2)cc1Cl	-82*	-2	0	x	-84	-1
c1ccc2sc(SCSc3nc4ccccc4s3)nc2c1	9	8	7	20	7	20
CC(C)CC#Cc1ccc2c(c1)O[C@H](CN(C)C(=O)CC1CC1)[C@H](C)CN([C@@H](C)CO)S2(=O)=O	x	x	x	x	x	3
CCCS(=O)(=O)c1nc(S(=O)(=O)c2ccc(C)cc2)c(N2CCc3ccccc3C2)s1	25	-6	4	2	54*	x
C[C@@H]1CCCCO[C@H](CN(C)CC2CC2)[C@H](C)CN([C@@H](C)CO)C(=O)c2cc(NC(=O)c3ccccc3)ccc2O1	x	x	x	x	x	-1
FC(F)(F)c1cccc(-c2cc3nc(NCCOc4ccccc4)ccn3n2)c1	x	6	0	x	x	34
Cc1ccc(-c2noc(-c3ccccc3C(=O)N3CCOCC3)n2)cc1	1	0	-1	-12	2	8
